# The full ranking holds about 25,000 sequences; the median of “ln(normalized median fluorescence intensity)” is about 7.1, and the highest 2% start at about 10. This is one part of a sample in which the highest values are shown more often than they occur.
# Tested on: PfSIP2 AP2 domain 1 (GST-tagged)
# Test: gcPBM binding intensity (ln(normalized median fluorescence intensity)); higher = stronger DNA binding
# How it was run: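 Binding intensity values are the highest Masliner-normalised natural-log median intensity among replicate spots of either probe orientation. The binding step lasted 1 h in 1× PBS with 1% milk, 0.2 mg/ml BSA, 0.5% salmon testes DNA and 0.03% Triton X-100, using GST-tagged P. falciparum DNA-binding domains expressed in E. coli on an Agilent 4 × 180k array of primer-extended double-stranded 36-bp intergenic genomic probes plus negative controls. Alexa488 anti-GST antibody and a 488 nm scan detected bound protein.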
row,Sequence,gcPBM binding intensity (ln)
1,TATTTAAAATAATAACAAAATTAACATAAATATATA [GTGCAC_negctrl_site472],6.82
2,TATGAATTTATCTACAACATTTGAAATAAATTAAAA [CACACA_negctrl_site79],6.72
3,ATATATATATATATATGTACATAGAGAAGTATCTTT [XGTACX_site4737],9.91
4,TTTTAAAAAACAAACACACACGTAGAAAAAAAAAAA [CACACA_site4608],6.99
5,AATAAATAGATATATACACACATATATGTGTACATA [CACACA_site7476],7.06
6,AACTCATAGCGGTGTGCACACAAAAAATTAAAAAAA [CACACA_site3033],8.94
7,ATGGATTATACGTGCACACATATATACAAATAAATA [CACACA_site640],10.5
8,ATGCACTCATTGTGCACACGCATATTACGAAAAGAA [CACACA_site2638],10.2
9,TATAATAGTTCATAGGTGCAATATAATAAATTTATA [GTGCAC_site9573],9.98
10,TAAAGAAAAATATAAAGTACAAAAATAAAAAAAATA [XGTACX_site8226],6.93
11,AGGTTATAAATAAATACACACATACAAAAATATGAC [CACACA_site4773],6.94
12,ATATATATATAGTGCACACTTAAGAATATAAAGAGG [CACACA_site1151],10.1
13,CCTATATAATATATTTGTACTTAATAATTAAAGTGT [XGTACX_site5151],7.16
14,TAAAGATGAAATATCACACATATATAAATATATAAA [CACACA_site4580],6.69
15,TTATTTTAATTTTTGGTGCATATTCAAGTGTACCTT [GTGCAC_site9791],9.68
16,ATAATATATACTATATGTACATATCTTTTCCTCTTT [XGTACX_site5553],7.1
17,ATGCGTTAATCTATATATATTATGTATAGATTTTCA [CACACA_negctrl_site1650],6.81
18,ATTATATACATATATGCACACAAAAAAATATATATT [CACACA_site8508],7.28
19,ATATATCATATTATAGTGCATTTATAATAATATTAT,9.33
20,TACAAACAATTAAACAAACACACATATACATGTATA [CACACA_site2061],6.92
21,TTTTAAGATATAAATTAATACTTATATATATAGATA [CACACA_negctrl_site22],6.75
22,GGGTTTTTTATTAATACATGCATGGAAACGCACTAT [TGCATGCA_site1000],10.3
23,TAAAGAAATAAATACATACACACATATATATATATA [CACACA_site3363],9.69

row,Sequence,gcPBM binding intensity (ln)
1,TATATATTATACACGTGTACACATTATAACAATATA [XGTACX_site7799],7.4
2,GATGTATAAAATAATACATGCATGTCCTACATATAT [TGCATGCA_site155],6.89
3,ATATATTTTATATAGTGTACTTTAATTTTTTTTTTT [XGTACX_site5550],6.83
4,TATAAATATATGTATGCACACATTTTTTTTGGAAAA [CACACA_site1070],8.1
5,ATAAATAAAACAACAGTGCAATAAAATTAGTTGAGG,7.5
6,TATTAATATTTACACACATGCGCACACATAAATAAA [TGCATGCA_site609],9.31
7,TCTTTTTTTTTTTTTTTTTTTTTTTATTTATTCATA [CACACA_negctrl_site1827],6.85
8,TATAACACACAATGATGTACATTACATTATTTTTTA [XGTACX_site2076],7.06
9,AGATCATAATATTATACACACATTATGTATATGTAA [CACACA_site1490],6.84
10,ATGAAATTTATATCATGTACATACAAGAGAAAAAAA [XGTACX_site3326],7
11,ACAAATTGTTAAAGGTGTACAATACATATATAAGAA [XGTACX_site4906],7.38
12,TTAATAGGTCGAAGTAGTACATAAAAATATATATAT [XGTACX_site5960],8.1
13,TTATTTTATTTTTGTGCACACTGATAAATTGAAAAG [CACACA_site2949],10.2
14,TTTTGTTTTTAGTTTATACACACCATATTAATATAA [CACACA_site3102],7.27
15,TGATTCTTTTGTATCACACACACTTAGTTTAATTTT [CACACA_site2404],6.85
16,TATACTTTATATATTTTGTATATATATTTTTTTTAT [TGCATGCA_negctrl_site530],7
17,AAAAAAACAACATGCACACGCACACCCAAAAAAAGC [CACACA_site72],7.96
18,ATATCATTTTCCTGCACACATAAATTTATATAATAT [CACACA_site1048],7.82
19,ATATAAACAAAGCAGTGCACGTAAACAAAACATATA [CACACA_negctrl_site1076],10.4
20,AAGGAAAAGTAAAGAAGTACTGTACCGCCAAAAAAA [XGTACX_site2607],6.98
21,ACATATATATATATTACACACACACTAATAAAATAA [CACACA_site7920],7.24
22,TAATATATAACGTGCACACACACATTTACGTATGAA [CACACA_site1832],9.88
23,ATTATCCATCAAAAGGTGCAAATTTTTAATTATAAA [GTGCAC_site9932],11.1

row,Sequence,gcPBM binding intensity (ln)
1,TATCTTATAAACTCTGCACACATAATATATTAAATG [CACACA_site8587],9.1
2,TATGGAAGAAAATATACACACAAAAAAAAAAAATGG [CACACA_site4924],6.99
3,CATATAAATATTTGTGCACACAATTATTAATAATTA [CACACA_site3884],9.35
4,AATTTGAAATATGTGGTGCAGTTATATAATATGTTT [GTGCAC_site9885],10.3
5,CCCATGCATTTTTGCACACACATATATTTATAAATA [CACACA_site6785],8.16
6,AATGTGCAAACAAACTGTACTTTTTTTTTTTTTTTT [XGTACX_site928],7.84
7,TAAAAATAAATAAATACATGCACCAAAAATAAATTT [TGCATGCA_site801],10.2
8,TATATCTGTTTATATTGTACACATATATATATATAT [XGTACX_site714],9.28
9,ACACATACACATTAGGTGCATATATTTCAATATTAC [GTGCAC_site9423],10.3
10,ATATTTTATATATTTGTGCACAATATTATAATATAT,8.63
11,AAAAAAACATAACAAAATGAAACAAAACAAAAAGAA [GTGCAC_negctrl_site577],7.28
12,TTTTATTCCTTCTTTGCACACGTTTAAAAATATATA [CACACA_site2899],8.04
13,ACATGAATATATACACGTACATATATACATATATAT [XGTACX_site5872],7.42
14,TTTTTGAGTGCACATACACACAGACATACATTTAAA [CACACA_site5813],11.5
15,ACGTAAACATGTAGAAGGCATTACACAATGGTATAC [TGCATGCA_negctrl_site512],6.75
16,TTAATATTGTATTTCACACATAATTTAATATACTCA [CACACA_site5678],6.87
17,AAGGATTACAAAAAAAGTACAAATGGATTTTTTCCC [XGTACX_site8905],6.84
18,CATATTATTATTTTGGTGCATACTTATATATATTTT,9.74
19,ATATATATATTTATAGTGCATTTATATTAAAATATC [GTGCAC_site9818],8.92
20,AGCATTAAAAATGGAATGGAATTAAGCTATATATTA [CACACA_negctrl_site1571],6.63
21,TTGAAAAATCAGCACACACACAAATACATACATATT [CACACA_site7505],7.03
22,TTTATTTTTAACAGTGCACACATAACTTAATTATAT [CACACA_site8681],10.5
23,CCAATGTTTTCTTGTGTACACATCATTAAAGAAAAA [CACACA_site5300],7.96

row,Sequence,gcPBM binding intensity (ln)
1,AAACAAAAAAGAAACACACACTAATTAAATTTTCTT [CACACA_site4746],6.74
2,TGTCTTGTAAATTATTGTACTATTTAAAGTATACAA [XGTACX_site7864],7.21
3,ACACTTAAATATTGTTGTACAAAATGATAAAATGTA [XGTACX_site4588],7.13
4,ATATTTCATTTTTGTACACACAACGTTGGAGGGTTT [CACACA_site3043],7.18
5,TTTTATTTATCTAATTGTACTCATTCTTTTTTGATG [XGTACX_site2876],6.88
6,ATTTTATATACAAAATGTACATATTTATTATATATG [XGTACX_site6732],6.99
7,ATTATTTTGTTTATTACATGCAGGTGTATATTACAG [TGCATGCA_site723],7.2
8,ATATAATCTGAGTGCACACAAATAAATAAACATACA [CACACA_site422],10.4
9,TATATATATATATTCACACATAAATATATGCACCCA [CACACA_site4263],11.6
10,TATATATGCATTAAAGTGTTTTTTTTTTTTTTTTTT [CACACA_negctrl_site1353],7.72
11,TATACAAGTATATAGGTGCATATATAAGTATATATT [GTGCAC_site9994],10.3
12,AAAATTTATATAGGCACACAAATAAATTAATACATA [CACACA_site1418],6.76
13,TTTTTATTAATAGATATAAATATATAATATGAATGT [TGCATGCA_negctrl_site309],7.04
14,TATTTTTTTTGTTAGGTGCATTTACATTTATTTTTA,9.93
15,TATATATATATGTGCACACATAAAGATATTATTTTT [CACACA_site3733],9.51
16,AGAAATAAGAAATATACACACATATATATATATATA [CACACA_site2808],9.79
17,ACATTAAGACACATTGCACACGTGCACCCATAGAAA [CACACA_site8029],12
18,GGAAAATTATCAATAGCATGCAAAATGTGAATATTA [TGCATGCA_site901],6.83
19,AAAACCTAAAAGTCTTAAATTTTAAATATACCTACA [GTGCAC_negctrl_site492],6.6
20,AGACAATTTTTTAGTACACACATATAGATATATAAA [CACACA_site6832],7.39

# Reference: the supplement of paper PMC11417369
